This note sets out measurements from PubChem BioAssay.

The test relates to Neuregulin-1 EGF-like domain. Description: small molecules binding NRG1 EGF domain – biochemical, small-molecule microarray, 635 nm fluorescence, primary screen (AID 1081).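 Also: binding of the protein to compounds printed on small-molecule microarray slides.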 To be noted: higher = more signal.
In turn, `CC(C)c1ccc(NN2C(C(O)C3CCCCC3)C=CC3C(=O)N(c4ccccc4)C(=O)C32)cc1` (stereo unspecified) displayed a composite z-score of 1.
The value for `COc1ccc(C(=O)Nc2ccc(CN3C(=O)[C@]4(O[C@H](CC(=O)N(CCO)Cc5ccccc5)[C@@H]([Si](C)(C)c5ccc(OC)cc5)[C@@H]4C)c4ccccc43)cc2)cc1` was 1.26.
With `CCOC(=O)C=C1C[C@@H](c2cccc([N+](=O)[O-])c2)O[C@@H](c2cccc([N+](=O)[O-])c2)O1` the figure was 0.896.
`CC[C@@H]1C=C(C(=O)O)[C@H](c2cccc(Cl)c2)N1S(=O)(=O)c1ccc(C)cc1` had a composite z-score of 0.855.
The value for `C=CCOC(=O)[C@H]1[C@@H]2C(=O)O[C@@H](c3ccccc3)[C@@H](c3ccccc3)N2[C@@H](c2ccc(OCCOC(=O)[C@@H]3C[C@@H]4C(=O)N[C@@H](Cc5ccccc5)C(=O)N4[C@@H]3c3ccc(O)cc3)cc2)[C@]12C(=O)Nc1ccc(I)cc12` was 1.08.
As to `COC(=O)C1=CC(c2ccc(CO)cc2)=CC(C2CC2)N(Cc2cc3c(cc2Br)OCO3)C=C1C(=O)OC` (stereo unspecified), the composite z-score was 1.15.
In turn, `O=C1O[C@H](c2ccccc2)[C@H](c2ccccc2)N2[C@H]1[C@@H](C(=O)O)[C@]1(C(=O)Nc3ccc(C#CC4(O)CCCCCC4)cc31)[C@H]2c1ccccc1OCCO` displayed a composite z-score of 1.19.
The value for `CCCCCCc1nc(-c2ccc(OC)nc2)c(C)c2c1[Si](C(C)C)(C(C)C)OC2` was -0.59; that for `[N-]=[N+]=NCc1ccccc1[C@H]1OC(c2ccc(OCCCO)cc2)=N[C@@]1(Cc1ccccc1N=[N+]=[N-])C(=O)N1CCOCC1` was 1.21; that for `C=CCOC(=O)[C@H]1[C@@H]2C(=O)O[C@@H](c3ccccc3)[C@@H](c3ccccc3)N2[C@@H](c2ccc(OCCOC(=O)[C@H]3C[C@H]4C(=O)NCC(=O)N4[C@H]3c3cccc(OCCO)c3)cc2)[C@]12C(=O)Nc1ccc(I)cc12` was 1.3.
With `COCCOC(=O)N1C(=O)[C@@]2(c3cc(C#CCNC(N)=O)ccc31)[C@H](C(N)=O)[C@H]1C(=O)O[C@H](c3ccccc3)[C@H](c3ccccc3)N1[C@@H]2c1ccc(O)cc1` the figure was 0.235; with `C=C1C(=O)C=C2CN(C(=O)c3ccccc3)[C@@](Cc3ccc(F)cc3)(C(=O)OC)[C@@H]12`, 1.09; with `CC(C)(C)OC(=O)N1[C@@H](C=C(Br)Br)COC1(C)C`, 0.286.
The value for `O=C1C[C@@](C(=O)NCC(F)(F)F)(c2ccc([N+](=O)[O-])cc2)[C@@H](c2ccc(CO)cc2I)N1CC12CC3CC(CC(C3)C1)C2` was 1.23.
`Cc1cccc([C@H]2C[C@H]3C(Br)=C[C@@]2(CO)C(=O)[C@]32CO2)c1`: the composite z-score was determined as 0.708.
With `COC(=O)C(CC#Cc1ccc2c(c1)[C@]1(C(=O)N2)[C@H](c2ccccc2OCCO)N2[C@H](c3ccccc3)[C@H](c3ccccc3)OC(=O)[C@H]2[C@@H]1C(=O)N1CCN(c2ncccn2)CC1)C(=O)OC` the figure was 1.13; with `O=C1NC(=O)C2C1C=CC(C(O)c1ccc(F)cc1)N2Nc1ccc(Cl)cc1Cl` (stereo unspecified), 0.885; with `C=CCOC(=O)[C@@H]1[C@H]2C(=O)O[C@H](c3ccccc3)[C@H](c3ccccc3)N2[C@H](c2ccc(OCCOC(=O)[C@@H]3C[C@@H]4C(=O)N[C@@H](CC(C)C)C(=O)N4[C@@H]3c3ccc(O)cc3)cc2)[C@@]12C(=O)Nc1ccc(I)cc12`, 1.29.
The molecule `COC(=O)c1ccc(OC)c(/C=C\CC(OC(=O)c2ccncc2)c2ccccc2)c1` (stereo unspecified) yielded a composite z-score of -0.0115.
With `COC(=O)[C@@]1(Cc2ccc(F)cc2)[C@H]2c3cc(C(=O)N4CCCC4)n(CCSCCO)c3C[C@H]2CN1C(=O)c1ccccc1` the figure was 1.32; with `Cc1c(NC(=O)/C(C#N)=C/C=C/c2ccc([N+](=O)[O-])cc2)c(=O)n(-c2ccccc2)n1C`, 1.25.
With `COc1ccc([Si](C)(C)[C@H]2[C@H](CC(=O)N(CCO)Cc3ccccc3)O[C@@]3(C(=O)N(Cc4cccc(N5CCCCC5=O)c4)c4ccccc43)[C@@H]2C)cc1` the figure was 0.907; with `O=C1c2ccccc2[C@@]2(Cc3ccccc3N(CC(F)(F)F)C2=O)[C@H](c2ccc(CO)cc2)N1Cc1ccccc1`, -0.533; with `CC(C)C[C@@H]1NC(=O)[C@@H]2C[C@H](C(=O)NCCCCCNC(=O)CS)[C@H](c3ccc(O)cc3)N2C1=O`, 1.17.
The value for `COc1ccc(C(O)C2C=CC3C(=O)N(C)C(=O)C3N2Nc2ccccc2)cc1` (stereo unspecified) was 1.27; that for `Cc1ccc(S[C@]2(C(=O)NCCN3CCOCC3)CC(=O)N(C(C)C)[C@@H]2c2ccc(CO)cc2I)cc1` was 1.35.
For `COc1ccc([Si](C)(C)[C@H]2[C@H](CC(=O)N(CCO)Cc3ccccc3)O[C@@]3(C(=O)N(Cc4ccc(N5C(=O)c6cccc7cccc5c67)cc4)c4ccccc43)[C@@H]2C)cc1`, the composite z-score came out at 1.14.
Take `COC(=O)[C@@]1(Cc2ccccc2)[C@H]2c3cc(C(=O)N(C)C)n(CCF)c3C[C@H]2CN1C(=O)c1ccccc1`: the composite z-score came out at 0.592.
With `C=CCC(OC(C)=O)[C@@H]1[C@@H](N(Cc2ccc(-c3ccccc3)cc2)C(=O)Cc2ccc(OC)cc2)c2cc(OCCCO)ccc2N1C(=O)c1ccc2ccccc2c1` (stereo partly specified) the figure was -0.659; with `C=C(C(=O)CC[C@@H](OC(=O)c1cccnc1)c1cccc(OCCO)c1)C(C)C`, -0.284.
Molecule `CCCC=C(CCC)[C@@H](NC(=O)c1ccc(C(=O)OC)cc1)c1ccc(C(=O)OC)cc1` displayed a composite z-score of -0.166.
With `[N-]=[N+]=NCc1ccccc1C[C@]1(C(=O)N2CCCCC2)COC(c2ccc(OCCCO)cc2)=N1` the figure was 0.996.
The molecule `COC(=O)[C@@]1(Cc2ccc(F)cc2)[C@H]2c3cc(C(=O)N4CCCC4)n(Cc4ccc(OC(F)(F)F)cc4)c3C[C@H]2CN1C(=O)c1ccccc1` yielded a composite z-score of 0.71.
Molecule `Cc1ccc(S[C@]2(C(=O)NCc3ccccc3)CC(=O)N(Cc3ccccc3C(F)(F)F)[C@@H]2c2ccc(CO)cc2I)cc1` showed a composite z-score of 0.472.
On to `COCCOC(=O)N1C(=O)[C@@]2(c3cc(C#CC4(O)CCCCCC4)ccc31)[C@H](C(N)=O)[C@H]1C(=O)O[C@H](c3ccccc3)[C@H](c3ccccc3)N1[C@@H]2c1ccc(OCCO)cc1`, for which the composite z-score was found to be 1.22.
The value for `OCCCc1cc[n+](Cc2cc3c(cc2Br)OCO3)cc1` was 0.583.
